Experimental data taken from the supplement of paper PMC10849652.
Targets with a hit are over-represented here; the source holds about 7,900 in all. About 0.6% of all pairs of compound and target were hits.

Assays:
Experiment in all cases: log2 fold change, soluble protein after heating vs DMSO (PISA); higher = thermal stabilisation; K562 cells, 10 uM, 30 min; active = over 0.2 and 3.5 SD of the protein, either way, in both replicates (recomputed)
[1] = compound: CS(=O)(=O)c1ccc(-c2cnc(N)c(C(=O)Nc3ccccc3)n2)cc1
Method in brief: (§1)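 Aliquots of K562 cells (2×10^6 cells/mL) treated with 10 μM compound for 30 min were heated for 3 min over 48°C-58°C. After pooling and extraction in PBS with 0.5% NP-40 at 4°C, soluble protein from a 21,000xg, 90 min spin was quantified by TMTpro 16plex LC-MS/MS with channel sums equalised. Thermal stability is expressed against control samples, from duplicates, as a log2 fold change.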

[2] = compound: C[C@@H](Oc1cc(-c2cnn(C3CCNCC3)c2)cnc1N)c1c(Cl)ccc(F)c1Cl [crizotinib]
Method in brief: as §1

[3] = compound: C[C@@H]1COCCN1C2=NC(=NC(=C2)C3(CC3)S(=O)(=O)C)C4=C5C=CNC5=CC=C4
Method in brief: as §1

[4] = compound: C[C@H](C1=CC=C(C=C1)C(=O)NC2=C3C=CNC3=NC=C2)N
Method in brief: as §1

[5] = compound: C[C@H](Nc1ncnc2nc[nH]c12)c1cc2cccc(Cl)c2c(=O)n1-c1ccccc1 [duvelisib]
Method in brief: as §1

[6] = compound: Cc1cc(Nc2cc(CN3CCOCC3)c3nc(C)c(Cc4ccc(Cl)cc4F)n3n2)n[nH]1 [gandotinib]
Method in brief: as §1

[7] = compound: Cc1cc(Nc2cc(N3CCN(C)CC3)nc(Sc3ccc(NC(=O)C4CC4)cc3)n2)n[nH]1 [tozasertib]
Method in brief: as §1

[8] = compound: Cc1cc(SCc2sc(-c3ccc(C(F)(F)F)cc3)nc2C)ccc1OCC(=O)O
Method in brief: as §1

[9] = compound: Cc1ccc(-n2nc(C(C)(C)C)cc2NC(=O)Nc2ccc(OCCN3CCOCC3)c3ccccc23)cc1 [doramapimod]
Method in brief: as §1

[10] = compound: Cc1ccc(C(=O)N(CCCN)[C@@H](c2nc3cc(Cl)ccc3c(=O)n2Cc2ccccc2)C(C)C)cc1 [ispinesib]
Method in brief: as §1

Measured: log2 fold change

DHX16 (UniProt O60231)
inactive: [1] 0.023 | [2] -0.013 | [3] 0.182 | [4] -0.03 | [5] -0.013 | [6] -0.06 | [7] -0.02 | [8] 0.053 | [9] -0.018 | [10] -0.01

EDC4 (UniProt Q6P2E9)
UniProt Q6P2E9, sequence (Q6P2E9 whole entry, looked up): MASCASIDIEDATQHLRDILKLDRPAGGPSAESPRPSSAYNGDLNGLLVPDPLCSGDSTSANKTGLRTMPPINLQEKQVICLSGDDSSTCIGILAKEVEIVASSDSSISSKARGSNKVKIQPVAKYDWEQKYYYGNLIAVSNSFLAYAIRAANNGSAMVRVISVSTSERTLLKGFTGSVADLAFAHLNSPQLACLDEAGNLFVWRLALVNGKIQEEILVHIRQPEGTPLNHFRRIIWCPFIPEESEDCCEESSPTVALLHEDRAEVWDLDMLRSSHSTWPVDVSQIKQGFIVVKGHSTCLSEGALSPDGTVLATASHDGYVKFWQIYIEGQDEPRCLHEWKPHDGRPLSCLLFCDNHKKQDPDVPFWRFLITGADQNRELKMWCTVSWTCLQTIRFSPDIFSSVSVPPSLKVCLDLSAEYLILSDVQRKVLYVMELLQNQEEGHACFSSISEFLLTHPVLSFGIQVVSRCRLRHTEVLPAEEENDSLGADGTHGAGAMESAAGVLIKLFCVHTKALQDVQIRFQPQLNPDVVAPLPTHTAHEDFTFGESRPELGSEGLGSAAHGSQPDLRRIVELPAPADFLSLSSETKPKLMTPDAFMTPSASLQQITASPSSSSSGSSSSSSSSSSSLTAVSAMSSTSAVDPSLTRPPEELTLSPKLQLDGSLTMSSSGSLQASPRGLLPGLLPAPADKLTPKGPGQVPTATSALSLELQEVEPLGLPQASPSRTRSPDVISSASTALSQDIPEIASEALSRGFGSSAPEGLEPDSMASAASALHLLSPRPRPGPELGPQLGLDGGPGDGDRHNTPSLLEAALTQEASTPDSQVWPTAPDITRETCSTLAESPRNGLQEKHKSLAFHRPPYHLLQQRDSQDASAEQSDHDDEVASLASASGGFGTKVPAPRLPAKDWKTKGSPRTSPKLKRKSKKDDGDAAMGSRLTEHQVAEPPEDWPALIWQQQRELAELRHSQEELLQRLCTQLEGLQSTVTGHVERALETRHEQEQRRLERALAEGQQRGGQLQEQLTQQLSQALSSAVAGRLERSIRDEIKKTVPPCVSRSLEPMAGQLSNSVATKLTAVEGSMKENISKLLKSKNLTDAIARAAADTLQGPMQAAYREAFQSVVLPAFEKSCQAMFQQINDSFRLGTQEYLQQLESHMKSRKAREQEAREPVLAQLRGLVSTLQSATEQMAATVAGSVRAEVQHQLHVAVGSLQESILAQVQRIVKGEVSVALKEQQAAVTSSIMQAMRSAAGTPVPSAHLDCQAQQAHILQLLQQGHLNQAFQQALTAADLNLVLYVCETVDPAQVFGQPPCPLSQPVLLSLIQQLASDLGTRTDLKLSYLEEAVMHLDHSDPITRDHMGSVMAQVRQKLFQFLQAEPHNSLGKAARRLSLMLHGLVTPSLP
inactive: [1] -0.064 | [2] 0.179 | [3] 0.003 | [4] -0.092 | [5] 0.003 | [6] -0.18 | [7] 0.061 | [8] 0.033 | [9] 0.005 | [10] -0.031

DDX46 (UniProt Q7L014)
inactive: [1] 0.12 | [2] 0.1 | [3] 0.185 | [4] -0.025 | [5] 0.144 | [6] -0.144 | [7] 0.109 | [8] 0.235 | [9] -0.087 | [10] 0.197

DDX4 (UniProt Q9NQI0)
inactive: [1] 0 | [2] 0.018 | [3] 0.013 | [4] 0.544 | [5] 0.265 | [6] 0.112 | [7] -0.042 | [8] -0.232 | [9] -0.021 | [10] -0.529

CTU1 (UniProt Q7Z7A3)
UniProt Q7Z7A3, sequence (Q7Z7A3 whole entry, looked up): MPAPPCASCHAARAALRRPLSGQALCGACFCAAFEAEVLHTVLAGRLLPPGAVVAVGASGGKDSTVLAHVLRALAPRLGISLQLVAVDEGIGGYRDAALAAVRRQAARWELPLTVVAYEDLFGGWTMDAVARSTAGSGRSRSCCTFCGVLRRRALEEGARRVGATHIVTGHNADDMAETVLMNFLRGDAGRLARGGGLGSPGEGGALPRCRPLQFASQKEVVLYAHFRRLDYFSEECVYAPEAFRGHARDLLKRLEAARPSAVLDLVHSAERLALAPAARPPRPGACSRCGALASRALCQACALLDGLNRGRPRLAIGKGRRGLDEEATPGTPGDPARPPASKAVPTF
inactive: [1] 0.005 | [2] -0.132 | [3] 0.081 | [4] -0.032 | [5] -0.012 | [6] -0.015 | [7] -0.026 | [8] 0.058 | [9] -0.049 | [10] -0.082

DNAAF2 (UniProt Q9NVR5)
UniProt Q9NVR5, sequence (Q9NVR5 whole entry, looked up): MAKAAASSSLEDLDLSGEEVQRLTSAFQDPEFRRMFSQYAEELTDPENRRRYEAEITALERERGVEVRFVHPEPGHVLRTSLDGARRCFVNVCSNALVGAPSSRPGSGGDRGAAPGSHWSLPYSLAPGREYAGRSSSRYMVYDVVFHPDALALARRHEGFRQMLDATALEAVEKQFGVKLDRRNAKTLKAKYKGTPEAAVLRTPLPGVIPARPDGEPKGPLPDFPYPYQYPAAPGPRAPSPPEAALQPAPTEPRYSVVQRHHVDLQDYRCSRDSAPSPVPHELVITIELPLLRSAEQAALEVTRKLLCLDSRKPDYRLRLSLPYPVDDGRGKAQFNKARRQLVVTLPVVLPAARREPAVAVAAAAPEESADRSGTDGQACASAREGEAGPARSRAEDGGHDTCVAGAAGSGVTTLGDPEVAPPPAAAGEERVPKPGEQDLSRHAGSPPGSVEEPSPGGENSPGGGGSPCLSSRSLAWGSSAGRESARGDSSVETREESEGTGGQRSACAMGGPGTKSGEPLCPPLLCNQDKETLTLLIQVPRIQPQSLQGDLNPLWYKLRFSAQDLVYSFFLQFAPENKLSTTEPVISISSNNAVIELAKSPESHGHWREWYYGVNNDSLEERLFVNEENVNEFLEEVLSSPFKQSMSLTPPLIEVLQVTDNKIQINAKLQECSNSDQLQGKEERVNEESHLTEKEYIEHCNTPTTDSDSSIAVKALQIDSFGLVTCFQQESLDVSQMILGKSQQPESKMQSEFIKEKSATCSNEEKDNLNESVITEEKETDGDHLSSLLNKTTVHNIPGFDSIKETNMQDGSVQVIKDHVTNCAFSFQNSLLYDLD
inactive: [1] 0.018 | [2] -0.015 | [3] -0.067 | [4] 0.003 | [5] 0.019 | [6] -0.182 | [7] 0.02 | [8] -0.034 | [9] 0.042 | [10] 0.032

F5 (UniProt P12259)
inactive: [1] 0.081 | [2] 0.257 | [3] -0.064 | [4] 0.057 | [5] -0.036 | [6] 0.023 | [7] 0.004 | [8] 0.223 | [9] 0.019 | [10] 0.055

DHX36 (UniProt Q9H2U1)
inactive: [1] -0.071 | [2] -0.101 | [3] -0.062 | [4] 0.2 | [5] -0.029 | [6] 0.069 | [7] -0.047 | [8] 0.045 | [9] 0.051 | [10] -0.081

DCUN1D1 (UniProt Q96GG9)
UniProt Q96GG9, sequence (Q96GG9 whole entry, looked up): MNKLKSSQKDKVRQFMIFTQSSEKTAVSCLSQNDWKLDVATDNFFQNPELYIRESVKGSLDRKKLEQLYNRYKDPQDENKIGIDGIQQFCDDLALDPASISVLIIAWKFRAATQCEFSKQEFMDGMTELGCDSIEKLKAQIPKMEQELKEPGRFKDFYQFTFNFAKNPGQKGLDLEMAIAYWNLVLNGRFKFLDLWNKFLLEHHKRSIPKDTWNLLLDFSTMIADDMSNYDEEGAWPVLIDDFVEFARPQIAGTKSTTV
inactive: [1] -0.027 | [2] -0.061 | [3] -0.047 | [4] -0.067 | [5] 0.004 | [6] -0.059 | [7] -0.004 | [8] 0.002 | [9] -0.053 | [10] 0.036

ESS2 (UniProt Q96DF8)
inactive: [1] -0.081 | [2] -0.079 | [3] 0.016 | [4] 0.031 | [5] -0.069 | [6] 0.004 | [7] -0.029 | [8] -0.044 | [9] 0.02 | [10] -0.053

DBN1 isoform 3 (UniProt Q16643)
inactive: [1] -0.063 | [2] 0.088 | [3] -0.075 | [4] 0.044 | [5] -0.097 | [6] -0.009 | [7] 0.158 | [8] -0.02 | [9] 0.02 | [10] 0.071

CTNNB1 (UniProt P35222)
inactive: [2] 0.024 | [3] -0.087 | [4] -0.102 | [5] 0.086 | [6] 0.336 | [7] 0.03 | [8] -0.024 | [9] 0.047 | [10] 0.078
active: [1] 0.666

CYFIP1 (UniProt Q7L576)
inactive: [1] 0.038 | [2] -0.029 | [3] 0.063 | [4] -0.042 | [5] 0.031 | [6] -0.079 | [7] 0 | [8] 0.038 | [9] -0.026 | [10] 0.031

DTNBP1 (UniProt Q96EV8)
inactive: [1] 0.093 | [2] 0 | [3] 0.079 | [4] -0.014 | [5] -0.012 | [6] -0.104 | [7] -0.034 | [8] 0.022 | [9] -0.009 | [10] -0.073

DHRS7B (UniProt Q6IAN0)
UniProt Q6IAN0, sequence (Q6IAN0 whole entry, looked up): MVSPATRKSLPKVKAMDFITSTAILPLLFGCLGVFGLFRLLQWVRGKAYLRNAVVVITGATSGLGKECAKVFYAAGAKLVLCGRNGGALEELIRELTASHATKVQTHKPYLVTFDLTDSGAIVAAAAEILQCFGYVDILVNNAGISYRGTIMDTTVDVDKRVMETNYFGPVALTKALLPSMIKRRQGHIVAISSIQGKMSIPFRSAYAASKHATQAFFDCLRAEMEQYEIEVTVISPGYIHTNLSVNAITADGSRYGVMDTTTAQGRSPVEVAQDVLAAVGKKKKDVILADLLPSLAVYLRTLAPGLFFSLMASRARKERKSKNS
active: [10] 0.367
inactive: [1] 0.066 | [2] 0.194 | [3] 0.003 | [4] -0.08 | [5] 0.097 | [6] -0.232 | [7] 0.033 | [8] 0.105 | [9] -0.006

CWC27 (UniProt Q6UX04)
UniProt Q6UX04, sequence (Q6UX04 whole entry, looked up): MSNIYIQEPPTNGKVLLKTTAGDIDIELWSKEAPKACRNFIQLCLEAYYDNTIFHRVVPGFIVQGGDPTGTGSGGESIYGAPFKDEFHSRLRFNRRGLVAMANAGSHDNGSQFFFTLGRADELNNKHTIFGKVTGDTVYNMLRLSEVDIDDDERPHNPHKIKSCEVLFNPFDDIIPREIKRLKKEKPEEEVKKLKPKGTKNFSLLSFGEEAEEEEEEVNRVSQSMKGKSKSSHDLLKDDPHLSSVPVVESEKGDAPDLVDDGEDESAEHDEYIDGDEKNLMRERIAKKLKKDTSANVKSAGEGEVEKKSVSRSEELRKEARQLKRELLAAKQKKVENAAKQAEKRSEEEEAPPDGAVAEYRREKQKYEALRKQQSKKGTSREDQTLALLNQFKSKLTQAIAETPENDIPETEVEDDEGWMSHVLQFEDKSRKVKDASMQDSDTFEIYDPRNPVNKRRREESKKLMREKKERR
inactive: [1] 0.03 | [2] 0.14 | [3] 0.145 | [4] -0.001 | [5] 0.144 | [6] 0.033 | [7] 0.077 | [8] 0.169 | [9] -0.091 | [10] -0.017

EIF4A1 (UniProt P60842)
UniProt P60842, sequence (P60842 whole entry, looked up): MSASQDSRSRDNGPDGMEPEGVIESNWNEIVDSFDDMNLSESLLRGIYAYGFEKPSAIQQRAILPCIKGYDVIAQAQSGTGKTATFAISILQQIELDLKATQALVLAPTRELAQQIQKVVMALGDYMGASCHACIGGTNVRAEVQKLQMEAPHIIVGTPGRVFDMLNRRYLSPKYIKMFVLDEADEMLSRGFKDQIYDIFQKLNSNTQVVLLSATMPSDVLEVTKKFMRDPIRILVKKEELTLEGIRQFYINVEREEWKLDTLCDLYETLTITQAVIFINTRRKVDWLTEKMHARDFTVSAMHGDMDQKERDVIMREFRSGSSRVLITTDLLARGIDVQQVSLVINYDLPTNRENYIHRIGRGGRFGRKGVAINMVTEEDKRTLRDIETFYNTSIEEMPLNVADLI
inactive: [1] -0.055 | [2] -0.058 | [3] 0.03 | [4] -0.015 | [5] 0.007 | [6] -0.206 | [7] -0.008 | [8] 0.047 | [9] 0.025 | [10] -0.11

EBNA1BP2 (UniProt Q99848)
UniProt Q99848, sequence (Q99848 whole entry, looked up): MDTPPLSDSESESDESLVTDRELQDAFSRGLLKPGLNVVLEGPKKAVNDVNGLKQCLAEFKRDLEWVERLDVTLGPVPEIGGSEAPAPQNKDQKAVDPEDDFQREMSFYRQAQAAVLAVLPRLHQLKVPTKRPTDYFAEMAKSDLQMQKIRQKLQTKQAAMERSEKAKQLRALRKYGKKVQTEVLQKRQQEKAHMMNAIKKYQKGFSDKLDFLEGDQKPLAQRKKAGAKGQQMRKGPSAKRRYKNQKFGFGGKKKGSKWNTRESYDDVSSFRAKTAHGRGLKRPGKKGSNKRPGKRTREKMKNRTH
inactive: [1] -0.013 | [2] -0.025 | [3] -0.236 | [4] 0.394 | [5] -0.138 | [6] 0.104 | [7] 0.191 | [8] 0.025 | [9] 0.282 | [10] 0.21

CTSZ (UniProt Q9UBR2)
UniProt Q9UBR2, sequence (Q9UBR2 whole entry, looked up): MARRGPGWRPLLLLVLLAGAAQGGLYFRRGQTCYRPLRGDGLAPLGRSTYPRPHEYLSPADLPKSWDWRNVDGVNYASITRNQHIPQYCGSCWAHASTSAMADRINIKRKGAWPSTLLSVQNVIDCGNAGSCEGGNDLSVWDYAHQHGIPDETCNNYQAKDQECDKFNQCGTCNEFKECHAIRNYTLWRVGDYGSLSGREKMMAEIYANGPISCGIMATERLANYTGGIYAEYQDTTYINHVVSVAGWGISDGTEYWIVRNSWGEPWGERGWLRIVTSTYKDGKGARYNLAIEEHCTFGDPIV
inactive: [1] -0.001 | [2] -0.007 | [3] 0.021 | [4] -0.033 | [5] -0.037 | [6] 0.03 | [7] -0.015 | [8] -0.037 | [9] 0.05
active: [10] -0.481

DNM2 isoform 4 (UniProt P50570)
inactive: [1] -0.302 | [2] -0.087 | [3] -0.039 | [4] -0.087 | [5] 0.159 | [6] 0.126 | [8] 0.5 | [9] -0.203 | [10] 0.092

DHRS1 (UniProt Q96LJ7)
UniProt Q96LJ7, sequence (Q96LJ7 whole entry, looked up): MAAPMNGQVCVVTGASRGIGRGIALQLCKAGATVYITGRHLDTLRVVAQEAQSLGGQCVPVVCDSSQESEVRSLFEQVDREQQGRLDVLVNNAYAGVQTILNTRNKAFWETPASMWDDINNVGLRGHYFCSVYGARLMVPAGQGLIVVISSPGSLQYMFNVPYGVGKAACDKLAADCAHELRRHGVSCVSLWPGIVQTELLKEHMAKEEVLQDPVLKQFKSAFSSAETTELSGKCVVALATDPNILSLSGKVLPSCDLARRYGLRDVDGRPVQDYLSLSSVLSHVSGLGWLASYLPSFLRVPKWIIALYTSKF
inactive: [1] 0.009 | [2] 0.248 | [3] 0.089 | [4] -0.028 | [5] 0.438 | [6] 0.297 | [7] 0.009 | [8] 0.571 | [9] 0.557 | [10] 0.247

ELF1 (UniProt P32519)
inactive: [1] 0.093 | [2] -0.06 | [3] -0.006 | [4] -0.007 | [5] 0.032 | [7] 0.008 | [8] 0.057 | [9] -0.039 | [10] -0.038

DBR1 (UniProt Q9UK59)
inactive: [1] -0.034 | [2] -0.022 | [3] 0.061 | [4] -0.014 | [5] -0.072 | [6] 0.003 | [7] -0.051 | [8] 0.01 | [9] 0.02 | [10] 0.058

EHBP1L1 (UniProt Q8N3D4)
inactive: [1] 0.034 | [2] -0.01 | [3] -0.005 | [4] 0.012 | [5] 0.139 | [6] -0.206 | [7] 0.067 | [8] 0.115 | [9] -0.018 | [10] -0.047

ELMO1 (UniProt Q92556)
inactive: [1] 0.06 | [2] -0.019 | [3] 0 | [5] 0.163 | [8] -0.043 | [9] 0.033 | [10] -0.299

EEF1A1 (UniProt P68104)
inactive: [1] 0.081 | [2] 0.001 | [3] -0.022 | [4] -0.474 | [5] -0.048 | [7] -0.139 | [8] -0.004 | [9] -0.062 | [10] 0.115

ELOC (UniProt Q15369)
active: [3] 0.279
inactive: [1] 0.038 | [2] 0.074 | [4] -0.07 | [5] 0.137 | [6] -0.001 | [7] 0.06 | [8] -0.015 | [9] 0.012 | [10] 0.134

DDX11 (UniProt Q96FC9)
inactive: [1] 0.02 | [2] -0.01 | [3] -0.144 | [5] 0.05 | [7] -0.068 | [8] 0.015 | [9] 0.224 | [10] 0.012
